The structures appear in SMILES notation.

The assay deals with Plasmodium falciparum. Kind of assay: GSK_TCMDC: Inhibition of Plasmodium falciparum 3D7 in whole red blood cells, using parasite LDH activity as an index of growth. Test compounds present at 2uM. It is filed as functional.
Compound `O=C(Nc1cccc(CN2CCCN(Cc3ccsc3)CC2)c1)c1ccc(-c2ccccc2)cc1.O=C(O)C(F)(F)F` came in with an Inhibition of 90%. Then `Cc1cccc2nc(-c3cccc(-c4cccc(NC(=O)NC5CC5c5ccccc5)c4)c3)[nH]c12` (stereo not drawn), with 98%. Then `Cc1ccc(Cn2cnc(N3CC(C)NC(C)C3)cc2=O)cc1NC(=O)Nc1ccc(-c2ccccc2)cc1.O=C(O)C(F)(F)F` (stereo not drawn), with 96%; and `Cc1cc(C2CCN(CCCCNC(=O)c3ccc(-c4ccc(C#N)cc4)cc3)CC2)c(C)cc1O`, with 96%. The same measure for `O=S(=O)(ON=C1CCc2ccccc21)c1ccc(Cl)cc1`: 100%.

As to `CCOC(=O)c1cc(C(=O)NCCCCN2CCC(c3ccc4c(c3OC)CCCC4)CC2)ccc1-c1ccc(C(F)(F)F)cc1`, the Inhibition is listed as 100%. Then `O=C(O)C(F)(F)F.c1cc(CN2CCN(CCN3CCOCC3)CC2)cc(-c2ccc(-c3nc4ccccc4[nH]3)cc2)c1`, with 100%. As for `CCNc1cc(C(=O)N[C@@H](Cc2ccccc2)[C@H](O)CNCCc2cccc3ccccc23)cc(N2CCCC2=O)c1.O=CO`, the Inhibition is reported as 86%. The same measure for `Cc1cnc(C(=O)Nc2cccc(-c3ccc(-c4nc5cc(F)ccc5[nH]4)cc3)c2)cn1`: 100%.

The compound `COc1ccccc1N(C)CCNc1cc(C)nc(Nc2ccc(C)cc2)n1` gave an Inhibition of 93%. Then `Cc1cccc2nc(-c3ccc(-c4cccc(NC(=O)COc5ccccc5C(N)=O)c4)s3)[nH]c12`, with 99%; and `CCOC(=O)NC1=NC(C)(C)N(OCc2ccc(Cl)c(Cl)c2)C(NC(=O)OCC)=N1`, with 98%. Then `c1ccc2[nH]c(CN(Cc3nc4ccccc4[nH]3)Cc3nc4ccccc4[nH]3)nc2c1`, with 81%.

By Inhibition is commonly meant the drop in the measured response relative to a control, in per cent. Higher therefore signals strong suppression.
